A selection: hits, their analogues and other compounds. The true share with any hit is near 32%.
CYP2C19 activ = human CYP2C19 activators, primary screen, biochemical, luminescence | recombinant CYP2C19, luciferin-H EGE luminescence; stronger effect = higher value; 0 = fully inhibited enzyme, 1 = untreated enzyme | activation factor at 5 µM | Cytochrome P450 2C19 (Homo sapiens), P33261 | 96,000 tested, under 10 active | AID 1025, 2008;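 active = activation factor of at least 2 at 5 µM in the primary screen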;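 note: 0 = wells with 2.5 mM tranylcypromine and 1 = vehicle-only wells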
Target sequence (P33261 whole entry, looked up): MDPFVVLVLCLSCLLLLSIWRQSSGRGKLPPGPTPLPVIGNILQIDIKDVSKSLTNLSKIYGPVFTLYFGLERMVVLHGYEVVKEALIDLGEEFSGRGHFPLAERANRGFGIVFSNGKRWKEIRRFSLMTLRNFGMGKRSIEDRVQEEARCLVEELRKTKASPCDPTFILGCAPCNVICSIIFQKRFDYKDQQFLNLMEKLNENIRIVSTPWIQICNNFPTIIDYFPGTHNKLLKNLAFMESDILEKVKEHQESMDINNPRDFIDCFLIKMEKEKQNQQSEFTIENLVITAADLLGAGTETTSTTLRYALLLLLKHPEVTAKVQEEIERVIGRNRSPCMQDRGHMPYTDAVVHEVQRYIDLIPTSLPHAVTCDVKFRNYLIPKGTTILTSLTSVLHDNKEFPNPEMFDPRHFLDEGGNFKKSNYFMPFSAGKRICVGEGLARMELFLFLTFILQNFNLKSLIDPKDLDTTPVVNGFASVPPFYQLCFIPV
PostGolgi yeast = phenotypic screen on post-Golgi transport, primary screen. post-Golgi transport phenotypic cell assay. inhibition, % at 10 µM. 0.9% of 98,000 active. AID 739, 2007;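 note: yeast cells grown in 1536-well plates; yeast grown about 18 h at 30C before absorbance read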
CYP2C9 activ = human CYP2C9 activators, primary screen, biochemical, luminescence; AID 1024, 2008; 1.4% of 96,000 active; Cytochrome P450 2C9 (Homo sapiens), P11712; activation factor at 5 µM; recombinant CYP2C9, luciferin-H conversion; stronger effect = higher value; factor 1 = untreated enzyme, 0 = blocked;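 active = activation factor of 2 or more for CYP2C9 at a 5 µM dose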;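 note: 0 = sulfaphenazole-blocked wells and 1 = vehicle-only wells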
CYP2C9 inh = blockers of cytochrome P450 2C9 activity – biochemical, luminescence, ADME assay, primary screen | inhibition, % at 5 µM | CYP2C9 Supersomes, luciferin-H conversion | P11712 | AID 777, 2007 | 20% of 96,000 active;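 active = blocking of liver enzyme CYP2C9 beyond about 50% at 5 µM, limit read from the data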
CYP2C19 inh = blockers of cytochrome P450 2C19 activity – biochemical, luminescence, ADME assay, primary screen. inhibition, % at 5 µM. P33261. 21% of 96,000 active. AID 778, 2007. CYP2C19 Supersomes, luciferin-H EGE luminescence, 30 min;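 active = CYP2C19 inhibition above a set limit at 5 µM in the primary screen, cut at about 50% in these data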;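 note: plate controls were negative control wells for no effect and 2.5 mM tranylcypromine positive control for full effect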
PostGolgi ctrl = growth inhibition of yeast control strain, primary screen, counter-screen for post-Golgi transport modulator project. efflux-deficient yeast background strain, growth absorbance A615, 16 h. inhibition, % at 10 µM. 5% of 98,000 active
* marks the source's active call; other numbers are inactive results; · = no result given. Cut-off read from the data, not from the text of the source, unless noted: active = inhibition above about 30%; inactive = the rest.

SMILES | CYP2C19 activ | PostGolgi yeast | CYP2C9 activ | CYP2C9 inh | CYP2C19 inh | PostGolgi ctrl
O=C(Nc1ccc2c(c1)OCO2)C(c1ccccc1)N1CCCCC1 (stereo not drawn) | 0.4 | -5.8 | 0.4 | 60.5* | 58.3* | 17.3
CCOC(=O)CNS(=O)(=O)c1ccc(S(=O)(=O)N2CCCC2)cc1 | 1 | 4.3 | 0.9 | 14.7 | 2.9 | 5.8
CCN1CCN(S(=O)(=O)c2cc(OC)c(Cl)cc2OC)CC1 | 0.6 | 0.8 | 1.1 | -9.8 | 39.2 | 8.6
Cc1ccc(NC(=O)c2ccco2)c(NC(=O)CN2C(=O)c3ccccc3C2=O)c1 | 1 | -2.2 | 0.9 | 12.0 | 1.9 | 3.4
CCCCNC(=O)CCNS(=O)(=O)c1ccc(C)cc1 | 0.8 | 26.4 | 2.6* | -160.9 | 17.6 | 0.3
O=C(N/N=C/c1c[nH]c2ccc(Br)cc12)c1ccn(Cc2ccc(Cl)cc2Cl)n1 | 0.9 | 3.1 | 0.7 | 35.0 | 13.8 | 15.4
C/C(N)=C(/C#N)C(=O)COC(=O)CSc1ccc2ccccc2c1 | 0.7 | -4.9 | 1 | 4.7 | 27.5 | 8.9
O=C(c1cc(-c2cccs2)on1)N1CCc2ccccc2C1 | · | -4.8 | · | · | · | 10.0
CCOC(=O)c1c(C)c(-c2ccccc2)n(CC(=O)N2CCCC2)c1C | 0.1 | 1.6 | 0.6 | 43.4 | 87.7* | 23.0
COC(=O)C1CCN(C(=O)c2sc3nc(-c4ccc(F)cc4)cn3c2C)CC1 | 0.6 | 1.6 | 0.4 | 62.0* | 38.7 | 0.6
COc1ccccc1-c1nnc2sc(C3CCCCC3)nn12 | 0.6 | 7.0 | 0.7 | 28.7 | 38.6 | 0.6
O=C(NCc1ccncc1)c1ccc(Cl)c(S(=O)(=O)N2CCOCC2)c1 | 0.3 | 15.0 | 0.2 | 81.9* | 67.8* | -2.7
CCN(CC)S(=O)(=O)c1ccc(Oc2ccc(S(=O)(=O)N(CC)CC)cc2)cc1 | 0.3 | -5.6 | 0.1 | 87.3* | 67.2* | -4.5
O=C(OC1CCOC1=O)c1cc(-c2ccc(Cl)cc2)nc2ccccc12 (stereo not drawn) | 1 | -3.5 | 1 | 1.2 | 2.3 | 27.1
COc1ccccc1N1CCN(C(=O)c2sc3nc(-c4ccccc4)cn3c2C)CC1 | 0.7 | 3.6 | 0.2 | 80.5* | 30.4 | 19.2
Cc1cc(C)c(C)c(S(=O)(=O)Nc2ccccc2C(=O)NCCCn2ccnc2)c1C | 0 | 20.2 | 0 | 98.2* | 98.6* | 0.7
COc1cccc2c(=O)n(CC(=O)Nc3ccc(F)cc3F)ccc12 | 0.4 | -4.7 | 0.8 | 21.2 | 56.3* | 1.1
COc1ccc(C2CC(=O)c3cnc(NC(=O)c4ccccc4)nc3C2)cc1OC (stereo not drawn) | 0.9 | 1.1 | 0.3 | 70.4* | 9.9 | 2.6
CCCN(CCO)Cc1cccc(Oc2ccccc2)c1 | 0.6 | 26.8 | 1 | 4.1 | 42.1 | 0.7
O=C(CSc1nc(-c2ccccc2)c(-c2ccccc2)[nH]1)NCc1ccco1 | 0.6 | -0.8 | 0.5 | 50.2* | 36.9 | 10.9
Cc1c(Cc2ccccc2)c(=O)oc2cc(OC(=O)c3ccccc3)ccc12 | 0.4 | -5.1 | 0.6 | 39.8 | 60.3* | -2.1
COc1ccc2[nH]c(=O)c(C(c3nnnn3C3CCCC3)N3CCN(Cc4ccc5c(c4)OCO5)CC3)cc2c1 (stereo not drawn) | 1.1 | 1.2 | 0.2 | 83.8* | -7.9 | 11.4
O=C1CCC(C(=O)O)(c2ccccc2)C1 (stereo not drawn) | 1.2 | -2.1 | 1 | -3.8 | -15.5 | 1.4
COc1ccc(Cl)cc1NC(=O)CSc1nnc(CN2CCOCC2)n1-c1ccc(Cl)cc1 | 1 | -3.7 | 1 | -4.1 | 1.5 | 0.6
COc1ccc(N2CC(C(=O)OCC(=O)NCc3ccccc3)CC2=O)cc1 (stereo not drawn) | 1.1 | -0.3 | 0.9 | 13.0 | -5.7 | 5.1
SMILES | CYP2C19 activ | PostGolgi yeast | CYP2C9 activ | CYP2C9 inh | CYP2C19 inh | PostGolgi ctrl
Clc1ccc(OCCn2ccnc2)c(Br)c1 | 0 | -4.3 | 0.1 | 94.9* | 96.6* | 7.8
O=C(c1ccc(-c2ccccc2)cc1)N1CCN(c2ncccn2)CC1 | 0.6 | 0.3 | 0.4 | 64.4* | 43.8 | 3.1
Cc1cc(NC(=O)c2cc3ccccc3o2)cc(C)c1OCC(=O)N1CCOCC1 | 0.8 | -2.2 | 0.5 | 47.6 | 18.6 | 2.8
COc1ccc(S(=O)(=O)N(CCc2ccccc2)CC(=O)O)cc1OC | 1.1 | 1.7 | 0.8 | 15.5 | -7.0 | 6.6
c1coc(-c2nnc(SCc3nc4ccccc4[nH]3)o2)c1 | 0.6 | 0.2 | 0.7 | 28.3 | 39.1 | 8.1
C/C(N)=C(/C#N)C(=O)COC(=O)C1CCC(C(C)(C)C)CC1 (stereo not drawn) | 0.1 | 2.2 | 0.2 | 84.0* | 89.6* | 20.7
CC(C)(C)OC(=O)N1CCCC(C(=O)CC#N)C1 (stereo not drawn) | 0.6 | 3.3 | 0.3 | 66.5* | 37.2 | 0.6
O=C(C#Cc1ccccc1)c1ccc([N+](=O)[O-])cc1 | 0.9 | 10.6 | 0.9 | 8.0 | 8.7 | 35.6*
O=C(NCCN1CCN(c2ccccc2F)CC1)C1CC(=O)N(C2CCCC2)C1 (stereo not drawn) | 1.1 | -2.0 | 1 | -1.5 | -6.7 | 7.3
Fc1ccc(NC(=S)N2N=CCC2c2ccccc2)cc1 (stereo not drawn) | 0.4 | -13.2 | 0.7 | 25.6 | 63.8* | 7.3
COc1cc(CC(=O)Nc2ccc(S(=O)(=O)N(C)C)cc2)cc(OC)c1OC | 0.9 | 2.1 | 0.6 | 44.0 | 5.4 | 4.6
O=C(CNC(=O)c1ccco1)OCc1c(F)cccc1Cl | 0.7 | 11.1 | 0.9 | 11.8 | 28.4 | -4.6
CCOc1ccc(-n2ccnc2SCC(=O)Nc2nnc(CC)s2)cc1 | 0.7 | 0.8 | 0.8 | 23.3 | 27.0 | 1.9
CCCCNC(=O)CSc1nc2cc(OC)c(OC)cc2c(=O)n1Cc1ccc(OC)cc1 | 0.7 | 2.9 | 0.3 | 68.0* | 34.0 | 1.1
CCN=C1Sc2nc3ccc(OCC)cc3cc2CN1CCOC | 0.1 | 0.6 | 0 | 95.5* | 91.4* | 7.5
C=CCNC(=O)c1cc2c(C(F)(F)F)nn(C)c2s1 | 0.9 | 13.3 | 1 | -1.3 | 11.6 | 2.2
CCc1cccc(NC(=O)CN(C)S(=O)(=O)c2cccc3nsnc23)c1 | · | -9.2 | · | · | · | -2.9
O=C(c1noc2c1CCCC2)N1CCN(Cc2ccccc2)CC1 | 0 | -2.1 | 1 | 4.1 | 97.0* | -0.7
COc1ccc(Cl)cc1NC(=S)NCc1ccco1 | 0.3 | -17.3 | 2* | -100.4 | 71.1* | 9.8
CCOCCCNc1ncc2c(n1)CC(c1ccc(C)cc1)CC2=O (stereo not drawn) | 0.6 | -4.5 | 0.4 | 58.8* | 41.0 | 12.0
CC(C)OC(=O)CC(=O)CSc1nc2c(cc1C#N)CCCCCC2 | 0.5 | -0.9 | 0.4 | 63.0* | 46.6 | 10.8
